CYP2C9 activ: CYP2C9 (human) activation; recombinant CYP2C9, luciferin-H conversion, luminescence; active compounds read high; factor 1 = untreated enzyme, 0 = blocked; P11712; activation factor at 5 µM; actives 1.4% (n = 96,000); AID 1024;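 active = activation factor of 2 or more for CYP2C9 at a 5 µM dose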;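 also: 0 = sulfaphenazole-blocked wells and 1 = vehicle-only wells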
Target sequence (P11712 whole entry, looked up): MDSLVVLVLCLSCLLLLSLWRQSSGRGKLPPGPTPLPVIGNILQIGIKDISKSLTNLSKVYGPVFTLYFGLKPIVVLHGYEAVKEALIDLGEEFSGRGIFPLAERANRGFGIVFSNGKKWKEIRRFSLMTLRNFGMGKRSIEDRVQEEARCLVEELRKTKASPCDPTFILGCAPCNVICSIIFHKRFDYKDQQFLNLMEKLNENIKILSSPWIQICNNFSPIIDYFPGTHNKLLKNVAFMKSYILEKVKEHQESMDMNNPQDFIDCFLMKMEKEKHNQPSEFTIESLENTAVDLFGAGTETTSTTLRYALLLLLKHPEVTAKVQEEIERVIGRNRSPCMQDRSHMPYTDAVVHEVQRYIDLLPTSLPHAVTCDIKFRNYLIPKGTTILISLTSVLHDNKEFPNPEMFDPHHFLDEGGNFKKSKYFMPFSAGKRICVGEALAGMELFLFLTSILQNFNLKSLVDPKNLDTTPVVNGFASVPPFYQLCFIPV
sEH act: soluble epoxide hydrolase (human) activation; P34913; purified human sEH enzymatic activity, activator screen; activation, % at 2 µM; actives 0.04% (n = 91,000); in the data active = activation above about 37%
sEH inh: blocks human soluble epoxide hydrolase activity; recombinant human sEH enzymatic activity assay; inhibition, % at 2 µM; actives 0.34% (n = 91,000); in the data active = inhibition above about 80%
CYP2C19 inh: inhibitors of human CYP2C19; P33261; CYP2C19 Supersomes, luciferin-H EGE luminescence, 30 min; inhibition, % at 5 µM; actives 21% (n = 96,000); AID 778;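 active = CYP2C19 inhibition above a set limit at 5 µM in the primary screen, cut at about 50% in these data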;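 also: plate controls were negative control wells for no effect and 2.5 mM tranylcypromine positive control for full effect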
CYP2C19 act: activators of human cytochrome P450 2C19. activation factor at 5 µM. 96,000 tested, under 10 active. recombinant CYP2C19, luciferin-H EGE luminescence; active compounds read high; 0 = fully inhibited enzyme, 1 = untreated enzyme. P33261;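 active = activation factor of at least 2 at 5 µM in the primary screen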;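 also: 0 = wells with 2.5 mM tranylcypromine and 1 = vehicle-only wells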
CYP2C9 inhib: blocks human cytochrome P450 2C9 | P11712 | CYP2C9 Supersomes, luciferin-H conversion, luminescence | inhibition, % at 5 µM | actives 20% (n = 96,000) | AID 777;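 active = blocking of liver enzyme CYP2C9 beyond about 50% at 5 µM, limit read from the data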
* marks the source's active call; other numbers are inactive results; ! = a repeat was not active. Shown are actives, neighbours in structure and some others; about 27% of the full set was active somewhere.

`O=C(NCc1cccs1)c1ccccc1` gave CYP2C9 activ 0.9, sEH act -6.6, sEH inh 5.8, CYP2C19 inh 22.1, CYP2C19 act 0.8 and CYP2C9 inhib 5.0.
Clc1ccc(-c2nn3c(-c4cccc(Cl)c4)nnc3s2)cc1 was read as CYP2C9 activ 0.8, CYP2C19 inh 60.5*, CYP2C19 act 0.4 and CYP2C9 inhib 23.8.
Screening COc1ccc2nc(C)cc(SCC(=O)O)c2c1 returned CYP2C9 activ 0.6, sEH act 11.5, sEH inh -11.9, CYP2C19 inh 50.3*!, CYP2C19 act 0.5 and CYP2C9 inhib 38.4.
COc1ccc(-c2cc(NCCc3ccncc3)n3ncnc3n2)cc1 was read as CYP2C9 activ 0.3, CYP2C19 inh 49.3, CYP2C19 act 0.5 and CYP2C9 inhib 70.1*.
Screening CCn1c(SCC(=O)N2CCc3ccccc32)nnc1-c1ccncc1 returned CYP2C9 activ 0.9, sEH act 6.4, sEH inh -6.9, CYP2C19 inh 62.8*, CYP2C19 act 0.4 and CYP2C9 inhib 13.9.
For O=C(CN(CCc1ccccc1)C(=O)CNS(=O)(=O)c1ccc(F)cc1)NCC1CCCO1 (stereo unspecified) the results were CYP2C9 activ 0.9, sEH act 10.5, sEH inh -9.6, CYP2C19 inh 39.8, CYP2C19 act 0.6 and CYP2C9 inhib 6.2.
`N#CCCn1c(C(C#N)(CCC#N)CCC#N)nc2ccccc21` gave CYP2C9 activ 1.1, CYP2C19 inh -12.0, CYP2C19 act 1.1 and CYP2C9 inhib -7.5.
`COc1ccc2c(CC(=O)OCC(=O)Nc3ccc4c(c3)OCO4)coc2c1` gave CYP2C9 activ 0.6, CYP2C19 inh 16.0, CYP2C19 act 0.8 and CYP2C9 inhib 37.7.
Screening Cc1ccc(S(=O)(=O)N(CC(=O)N/N=C/c2cccc3c2OCCO3)c2ccccc2F)cc1 returned CYP2C9 activ 0.1, sEH act 1.6, sEH inh -1.8, CYP2C19 inh 82.2*, CYP2C19 act 0.2 and CYP2C9 inhib 93.6*.
For Cc1sc2nc(CN(C(=O)NC3CCCCC3)C3CCCCC3)[nH]c(=O)c2c1C the results were sEH act -4.6 and sEH inh 9.4.
For Cc1ccccc1-c1ccc(C=Nc2c(C)n(C)n(-c3ccccc3)c2=O)o1 the results were CYP2C9 activ 1.2, sEH act 6.0, sEH inh -3.8, CYP2C19 inh 15.9, CYP2C19 act 0.8 and CYP2C9 inhib -21.7.
`CCOC(=O)c1cccc(NC(=O)CCS(=O)(=O)c2cccs2)c1` gave CYP2C9 activ 0.1, CYP2C19 inh 72.4*, CYP2C19 act 0.3 and CYP2C9 inhib 88.7*.
CCOC(=O)c1[nH]c(C)c(C(=O)N2CCN(C(=O)OCC)CC2)c1CC was read as CYP2C9 activ 0.9, CYP2C19 inh 0.7, CYP2C19 act 1 and CYP2C9 inhib 9.6.
c1ccc(CSc2ncnc3c2cnn3Cc2ccccc2)cc1 was read as CYP2C9 activ 0.8, sEH act 3.1, sEH inh -4.0, CYP2C19 inh 11.9, CYP2C19 act 0.9 and CYP2C9 inhib 19.3.
Cc1cc(C(=O)Nc2cccc(C(=O)O)c2)c(C)o1 was read as CYP2C9 activ 0.8, sEH act 16.2, sEH inh -14.4, CYP2C19 inh 37.2, CYP2C19 act 0.6 and CYP2C9 inhib 15.8.
`COc1cccc(NC(=O)C(NCC2CCCCC2)c2ccccc2)c1` (stereo unspecified) gave CYP2C9 activ 0.2, sEH act -7.2, sEH inh 5.4, CYP2C19 inh 78.9*, CYP2C19 act 0.2 and CYP2C9 inhib 77.2*.
Cc1ccc(S(=O)(=O)N2CCC(C(=O)N[C@H](C(=O)NCC3CCCO3)C(C)C)CC2)cc1 (stereo partly specified) was read as CYP2C9 activ 1, sEH act -7.9, sEH inh 5.2, CYP2C19 inh 4.6, CYP2C19 act 1 and CYP2C9 inhib -0.8.
`O=C(CSc1nn(-c2ccc(Cl)cc2)c(=S)s1)N1CCN(C(=O)c2ccco2)CC1` gave CYP2C9 activ 0.6, CYP2C19 inh 16.0, CYP2C19 act 0.8 and CYP2C9 inhib 35.3.
`Cc1[nH]c2c(Br)cccc2c1[C@H]1[C@@H](CC#N)C1(C)C` gave CYP2C9 activ 0.4, sEH act 9.7, sEH inh -5.8, CYP2C19 inh 45.0, CYP2C19 act 0.6 and CYP2C9 inhib 55.2*.
For COc1ccc(C(=O)Nc2ccc(Cl)cc2C(=O)NCc2ccco2)cc1OC the results were CYP2C9 activ 0.4, sEH act -5.1, sEH inh 3.9, CYP2C19 inh 28.7, CYP2C19 act 0.7 and CYP2C9 inhib 62.7*.
`O=C(OCCN(C1=NS(=O)(=O)c2ccccc21)c1ccccc1Cl)c1ccc(Cl)cc1` gave CYP2C9 activ 0.1, sEH act -3.3, sEH inh 1.6, CYP2C19 inh 43.8, CYP2C19 act 0.6 and CYP2C9 inhib 87.2*.
`C/C(N)=C(/C#N)C(=O)CSc1nnnn1-c1ccc(C)cc1` gave CYP2C9 activ 1.2, CYP2C19 inh 51.6*, CYP2C19 act 0.5 and CYP2C9 inhib -20.5.
For COc1ccc(C)cc1S(=O)(=O)N(C)CC(=O)N1CCCCCC1 the results were CYP2C9 activ 0.5, sEH act 9.7, sEH inh -9.6, CYP2C19 inh 49.4, CYP2C19 act 0.5 and CYP2C9 inhib 47.0.
For O=c1[nH]c2cccnc2n1Cc1ccccc1 the results were CYP2C9 activ 0.1, sEH act -14.5, sEH inh 16.1, CYP2C19 inh 50.9*, CYP2C19 act 0.5 and CYP2C9 inhib 93.8*.
For O=C(Nc1ccccc1C(=O)N1CCOCC1)C1COc2ccccc2O1 (stereo unspecified) the results were CYP2C9 activ 1, sEH act 5.1, sEH inh -2.4, CYP2C19 inh 15.0, CYP2C19 act 0.8 and CYP2C9 inhib -2.9.
For CC(N=C1NS(=O)(=O)c2ccccc21)C(=O)NCc1ccc2c(c1)OCO2 (stereo unspecified) the results were CYP2C9 activ 0.1, sEH act 3.9, sEH inh -0.9, CYP2C19 inh 58.1*, CYP2C19 act 0.4 and CYP2C9 inhib 86.4*.
`Cc1ccc(CN(Cc2cc3cccc(C)c3[nH]c2=O)C(=O)N(C)C)cc1` gave CYP2C9 activ 0.9, CYP2C19 inh 51.6*, CYP2C19 act 0.5 and CYP2C9 inhib 14.4.
`Cc1noc(C)c1S(=O)(=O)N1CCN(C(c2ccccc2)c2ccc(Cl)cc2)CC1` (stereo unspecified) gave CYP2C9 activ 0.2, sEH act 17.6, sEH inh -15.6, CYP2C19 inh 75.4*, CYP2C19 act 0.2 and CYP2C9 inhib 77.0*.
